A selection: hits, their analogues and other compounds. The true share with any hit is near 5.9%.
HepG2 viability = qHTS for Inhibitors of TGF-b: Cytotox Counterscreen | Potency, µM (top dose mostly 46.1 µM), for inactives: at the highest dose activity change, negative = cytotoxicity, actives largely listed as cytotoxic | actives 0.76% (n = 410,000) | AID 588856, 2011 | HepG2 CAGA-GFP viability, ATP luminescence, 18 h
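CellTiter-Glo luminescence gave cytotoxicity after 18 hours at 37 degrees C. The cells were HepG2 CAGA-GFP in 1% FBS DMEM, stimulated with 500 pg/mL TGF-beta after compound addition. %Activity was normalised to no-cell wells (complete cell-killing) and DMSO (no toxicity), and curves were fitted and classified.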
ATXN viability = Viability Counterscreen for Primary qHTS for Inhibitors of ATXN expression; actives 0.49% (n = 400,000); S2 cells (HEK-293 line with an ATXN2-luciferase reporter) viability, CellTiter-Fluor protease fluorescence, 24 h; Potency, µM (titrated, usually from 56.7 µM), actives largely listed as cytotoxic; also: nearly all actives have a fitted effect of over 40% in size
KB-V1 MDR tox = qHTS assay for MDR1-selective chemotherapeutics: Primary screen using the drug-selected MDR subline cells KB-V1 | KB-V1 MDR cells viability, CellTiter-Glo, 72 h | Potency, µM (titrated, usually from 46.1 µM), most hits filed as cytotoxic | actives 3.4% (n = 400,000) | AID 1347076, 2019; also: % is scaled to controls: 0 for no effect and ±100 for the full control effect; nearly all actives have a fitted effect of over 60% in size
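Drug-selected KB-V1 cells, grown in DMEM lacking phenol red with 10% FBS, receive compound titrations; after three days at 37 degrees C, surviving cell ATP is quantified by CellTiter-Glo luminescence and responses normalized and curve-fitted.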
ATXN2 expr inh = Primary qHTS for Inhibitors of ATXN expression; HEK-293 ATXN2-luciferase reporter, luminescence, 24 h; Potency, µM (titrated, usually from 57 µM), without a hit: at the highest dose activity change, negative = inhibition, usual class: inhibitors; actives 0.72% (n = 360,000); also: % is scaled to controls: 0 for no effect and ±100 for the full control effect; nearly all actives have a fitted effect of over 55% in size
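ATXN2-luciferase reporter cells (luciferase flanked by upstream and downstream ATXN2 gene portions) were treated 24 h at 37 °C with compounds at up to 57 uM. SteadyGlo luminescence gave expression; GF-AFC fluorescence gave viability.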
KB-3-1 tox = qHTS assay for MDR1-selective chemotherapeutics: Primary screen using the parental adenocarcinoma cell KB-3-1 | KB-3-1 viability, CellTiter-Glo ATP luminescence, 72 h | actives 1.4% (n = 400,000) | AID 1347075, 2019 | Potency, µM (series often up to 46.1 µM), usual class: cytotoxic; also: % is scaled to controls: 0 for no effect and ±100 for the full control effect; nearly all actives have a fitted effect of over 60% in size
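Viability of parental KB-3-1 cells, measured by CellTiter-Glo luminescence, followed a 72 h incubation at 37 °C with pinned compounds in phenol-red-free DMEM containing 10% FBS.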
TGFb inhibitor = qHTS for Inhibitors of TGF-b. HepG2 CAGA-GFP TGF-b/SMAD3 reporter, GFP fluorescence, 18 h; TGF-beta stimulated, 500 pg/mL final. Potency, µM (top dose mostly 46.1 µM), for inactives: at the top dose activity, negative = inhibition, usual class: inhibitors. actives 1.2% (n = 410,000); also: % is scaled to controls: 0 for no effect and ±100 for the full control effect; nearly all actives have a fitted effect of over 65% in size
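Inhibition was scored as loss of TGF-beta-induced (500 pg/mL final, 18 hours, 37 degrees C) GFP in HEPG2 cells carrying a CAGA-GFP reporter, in DMEM with 1% FBS. Well GFP was summed per cell; Activity was normalised to unstimulated and stimulated DMSO wells, then concentration-response fitting.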
Active calls of the source: *; i = inactive; ? = inconclusive; · = no result given. Calls follow the shape of the dose curve; as a rule, active = well fitted curve in the direction sought with a large enough effect; inconclusive = small, poorly fitted or top-dose-only effect, or another doubt; inactive = no such curve, though single readings can be large; an effect the other way counts as inactive or inconclusive. Potency is read from the fitted curve at half-maximal effect.

SMILES	HepG2 viability	ATXN viability	KB-V1 MDR tox	ATXN2 expr inh	KB-3-1 tox	TGFb inhibitor
CCn1c(=N)n(CC(O)COc2cccc(C)c2)c2ccccc21 (stereo not given)	-44%	?	?	-30%	?	-4%
COc1ccccc1OCCn1c(C(C)Oc2ccccc2)nc2ccccc21 (stereo not given)	-46%	i	i	-32%	i	11µM*
O=C(CCl)Nc1cccc(S(=O)(=O)NC2=NCCC2)c1	14µM*	·	i	·	18µM*	11µM*
CCc1ccc(S(=O)(=O)c2c(C(=O)c3ccccc3)cnc3ccc(CC)cc23)cc1	-22%	i	i	?	i	?
Cc1cc(C)c(-c2csc(Cc3nc(-c4cc5ccccc5oc4=O)cs3)n2)cc1C	-15%	i	?	-21%	23µM*	-13%
C=CCn1cc(CN2CCC(C(=O)Nc3cccc(-c4cccc(F)c4)c3)CC2)c(C)n1	8.9µM*	i	?	?	?	?
COc1ccccc1CN(C)C(=O)C(c1ccccc1)c1ccccc1	-8%	i	21µM*	-24%	?	0%
N#CSCC(=O)O	·	i	·	10%	·	·
CCn1c(SCC(=O)Nc2nc(-c3ccc(C)cc3)cs2)nnc1-c1ccccc1O	4%	i	i	-15%	?	?
Cc1ccc(P(=O)(O)c2ccc(C)cc2)cc1	0%	i	i	4%	i	-20%
Cn1c(C2CCC2)nc2cc(C(=O)N3CCOc4ccccc4C3)cc(NC(=O)C3CCCO3)c21 (stereo not given)	·	i	·	·	·	·
CCCCC(=O)Nc1cccc(NC(=O)CC)c1	-4%	i	i	1%	i	4%
O=C(COC(=O)c1ccccc1NS(=O)(=O)c1cccs1)NCC12CC3CC(CC(C3)C1)C2	-9%	?	15µM*	1%	i	?
C=CCSc1nnc(NC(=O)CSc2nc(CCC)cc(=O)[nH]2)s1	-24%	i	21µM*	-4%	?	-29%
CC1(C)Cc2c(sc(NC(=O)c3ccc(C(=O)c4ccccc4)cc3)c2C(N)=O)C(C)(C)N1	18µM*	?	?	25µM*	?	?
Clc1cccc(CNCCCSc2nnnn2-c2ccccc2)c1	-50%	i	i	-6%	i	0%
CCN(Cc1ccccc1)C(c1cc2ccc(C)cc2[nH]c1=O)c1nnnn1CCOC (stereo not given)	-2%	i	15µM*	1%	i	-14%
N#CC(C#N)=C1C(=O)N(CCN2CCCCC2)c2ccccc21	-39%	?	i	-20%	i	1%
COc1ccc(-c2cc(C(=O)Oc3ccc(C)c(C)c3)c3ccccc3n2)cc1	0%	·	·	·	·	2%
CCCCn1nnnc1NCc1cc(OC)c(OC)cc1OC	-1%	?	26µM*	-9%	i	-2%
CCCCNC(=O)C[C@@H]1C[C@@]2(C(=O)OC)CC(C)(C)CC=C2N(Cc2cccc3ccccc23)C1=O	·	·	?	·	i	·
Cn1nc(-c2ccc(Cl)cc2)nc2c(=O)n(C)c(=O)nc1-2	1.3µM*	·	i	·	i	1µM*
COc1ccc(CNC(=O)Cc2c(C)c3cc4c(C)coc4c(C)c3oc2=O)cc1	0%	·	·	·	·	-2%
COc1cc(CN2CCc3nnc(C(NS(C)(=O)=O)C(C)C)n3CC2)ccc1F (stereo not given)	·	i	·	·	·	·
CCCN(CCC)CCNC(=O)c1cc2c(-c3ccc(Cl)cc3)nn(C)c2s1	-14%	?	i	?	16µM*	-11%
SMILES	HepG2 viability	ATXN viability	KB-V1 MDR tox	ATXN2 expr inh	KB-3-1 tox	TGFb inhibitor
c1ccc(CNc2ncnc3sc4c(c23)CCCC4)nc1	-23%	·	8.2µM*	-13%	i	?
COc1ccc(C2NC(=S)NC(C)=C2C(=O)Nc2ccccn2)cc1OC (stereo not given)	7%	i	i	4%	i	14%
CCCOc1ccc(OCCOCCNCc2ccccc2)cc1	-47%	i	8.2µM*	-13%	i	-8%
c1ccc(-c2nc(-c3cnc4ccccc4n3)cs2)cc1	-2%	·	i	·	?	16%
O=C(C(Sc1ccccc1)c1ccccc1)N1CCOCC1 (stereo not given)	1%	i	18µM*	1%	i	-1%
Cc1cccc(Cn2ccc(NC(=O)c3ccc4c(c3)OCO4)n2)c1	-9%	i	18µM*	7%	i	-7%
CCSC1=C(C#N)C2(CCCCC2)C(C#N)=C(N)N1	8%	i	?	10%	?	-5%
COc1ccc(N2CCN(C(=O)c3cnn(-c4ccc(F)cc4)c3-n3cccc3)CC2)cc1	5%	i	?	6%	?	1%
CCOc1cc(CN2CCCCCC2)ccc1OC	-3%	i	i	-18%	i	6%
COc1cccc(NC(=O)CSC2=C(C#N)C(c3ccco3)C3=C(CCCC3=O)N2)c1 (stereo not given)	-16%	i	?	2%	?	-6%
CN(CC(=O)Nc1ccc(Cl)c(C(F)(F)F)c1)C(=O)Cc1n[nH]c(=O)c2ccccc12	-22%	i	i	-7%	?	?
Cc1nn2c(-c3ccccc3)ccnc2c1-c1ccccc1	-23%	?	15µM*	0%	i	0%
CCC(C)NCC(=O)Nc1cc(S(=O)(=O)N(CC)c2ccccc2)ccc1Cl (stereo not given)	-7%	?	i	-6%	?	-28%
C#CCOCCOCCOCCNc1nc(N2CCN(C(=O)CCCCCCCCCCNC(=O)[C@@H](CCSC)n3cc(CCO)nn3)CC2)nc(N2CCN(C(=O)CCCCCCCCCCNC(=O)[C@H](CCCN=C(N)N)n3cc(C[C@@H](C)CC)nn3)CC2)n1	-80%	16µM*	?	?	i	?
O=c1cc(CSc2ccc(Cl)cc2)nc(-c2ccccn2)[nH]1	-10%	·	i	·	13µM*	?
CC(C)[C@H](NC(=O)OC(C)(C)C)c1nnc(S(=O)(=O)Cc2c(F)cccc2Cl)o1	20µM*	·	?	?	i	11µM*
